Test results published in PubChem BioAssay AID602448 (National Center for Advancing Translational Sciences (NCATS), 2012).
Active and inactive are the calls of the source.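 The calls were made as follows: active = max inhibition of at least 60%; inconclusive = max inhibition above 30% but below 60%; inactive = max inhibition of 30% or less.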

Biological target: Follicle-stimulating hormone receptor (Homo sapiens) (UniProt P23945)
Test: qHTS for antagonists of the Thyroid Stimulation Hormone Receptor: Hit Validation with Follickle Stimulating Hormone Receptor (FSHR)
Details: FSHR-expressing cells, cAMP HTRF, antagonist counterscreen; active compounds read high
Excerpt: The thyroid-stimulating hormone receptor (TSHR) is a member of the 7 trans-membrane-spanning receptor (7TMR) family of cell surface receptors. TSHR-mediated hyperthyroidism is important in thyroid pathology. The development of small molecule antagonists of TSHR may lead to therapeutic approaches for TSHR-mediated hyperthyroidism caused by constitutively activating mutations or stimulating auto-antibodies associated with Graves' disease. Graves' disease is the leading cause of hyperthyroidism and is caused by autoantibodies that stimulate TSHR (TsAbs) causing thyroid growth and unregulated overproduction of thyroid hormones and existing treatments have liabilities (agranulocytosis). In addition, TSHRs are known to be expressed in multiple extrathyroidal tissues including bone, brain, kidney, testis, fat and cells of the immune system but the role of the TSHR in these tissues is not clear. Therefore, TSHR antagonists/inverse agonists could be used as probes of extrathyroidal TSHR function. Finally, TSHR inverse agonists, which are a subclass of antagonists that inhibit agonist-independent (or basal or constitutive) TSHR signaling, could be used to inhibit TSH-independent signaling in patients with recurrent or metastatic thyroid cancer who are receiving thyroid hormone to suppress TSH. […]

Chain of Follicle-stimulating hormone receptor (Homo sapiens) (P23945 whole entry, looked up): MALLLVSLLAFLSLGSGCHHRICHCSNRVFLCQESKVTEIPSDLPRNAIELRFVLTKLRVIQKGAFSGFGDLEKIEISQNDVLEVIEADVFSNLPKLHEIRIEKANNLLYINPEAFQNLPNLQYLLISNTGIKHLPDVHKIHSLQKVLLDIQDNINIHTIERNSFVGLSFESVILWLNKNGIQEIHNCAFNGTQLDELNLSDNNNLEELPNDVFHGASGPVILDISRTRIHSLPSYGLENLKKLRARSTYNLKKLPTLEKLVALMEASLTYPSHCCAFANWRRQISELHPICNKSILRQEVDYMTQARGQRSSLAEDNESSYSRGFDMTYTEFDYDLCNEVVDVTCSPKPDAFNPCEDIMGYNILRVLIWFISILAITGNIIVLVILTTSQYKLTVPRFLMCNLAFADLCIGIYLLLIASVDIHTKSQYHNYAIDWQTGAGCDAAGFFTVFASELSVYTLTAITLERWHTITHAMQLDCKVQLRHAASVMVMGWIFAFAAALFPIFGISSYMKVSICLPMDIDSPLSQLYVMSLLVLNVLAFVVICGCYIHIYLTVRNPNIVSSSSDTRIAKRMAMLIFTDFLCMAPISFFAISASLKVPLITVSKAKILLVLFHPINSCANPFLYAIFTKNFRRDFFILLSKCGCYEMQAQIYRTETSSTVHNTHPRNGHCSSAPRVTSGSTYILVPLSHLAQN

In the case of COC(=O)C1=C(c2ccc(-c3ccccc3)c(F)c2)C[C@@H]2CC[C@H]1N2C(=O)NCCOc1ccccc1, the max inhibition is reported as 79.5% (active).
